Results filed as inconclusive are left out. The source made the active and inactive calls. The calls were made as follows, unless noted: active = hit-call score of the fitted dose curve at least 0.9, where 1 is the maximum; inactive = score below 0.9.
Experiments:
[1] = biological target: Aryl hydrocarbon receptor (Homo sapiens) (UniProt P35869); assay: ATG_Ahr_CIS: Attagene CIS-FACTORIAL HepG2 Assay for human Aryl Hydrocarbon Receptor (Ahr) (AID 2282930); conditions: HepG2 AhR cis-factorial reporter transcription; actives raise or lower the signal
How it was run: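 HepG2, transient MRTU (cis) transfection, 24 h exposure. RNA → cDNA → PCR → 6-FAM primer extension → HpaI 2 h 37 C → CE. Fit: bidirectional, DMSO baseline.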

[2] = ATG_AP_1_CIS: Attagene CIS-FACTORIAL HepG2 Assay for human Activator Protein 1 (AP-1) (AID 2282931); conditions: HepG2 Attagene cis-factorial AP-1 reporter mRNA; actives raise or lower the signal
How it was run: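 Multiplexed HepG2 reporter assay, 24 h dosing. mRNA induction detected by RT-PCR plus capillary electrophoresis. Activity fitted in both directions against DMSO.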

[3] = ATG_BRE_CIS: Attagene CIS-FACTORIAL HepG2 Assay for human Bone Morphogenetic Protein (BMP) Response Element (BRE) (AID 2282933); conditions: HepG2 BMP response element reporter, Attagene transcription factor profiling; actives raise or lower the signal
How it was run: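 Gain- or loss-of-signal was derived by bidirectional fitting against DMSO controls. The signal came from reporter mRNA, measured by RT-PCR and capillary electrophoresis, in HepG2 cells transiently carrying multiple reporter units and dosed for 24 h.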

[4] = ATG_GLI_CIS: Attagene CIS-FACTORIAL HepG2 Assay for human Zinc Finger Protein GLI1 (AID 2282945); conditions: HepG2, Attagene cis-factorial reporter mRNA, GLI element; actives raise or lower the signal
How it was run: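 Bidirectional curve fits relative to DMSO, using reporter mRNA levels from RT-PCR plus capillary electrophoresis. Cells were HepG2 transiently carrying cis-regulated reporter constructs, harvested 24 h after dosing.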

[5] = biological target: Paired box protein Pax-6 (Homo sapiens) (UniProt P26367); assay: ATG_Pax6_CIS: Attagene CIS-FACTORIAL HepG2 Assay for human Paired Box 6 (PAX6) (AID 2282956); conditions: HepG2 CIS-FACTORIAL PAX6 reporter transcription, RNA readout; actives raise or lower the signal
How it was run: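 Multiplexed cis-reporter HepG2 system; 24 h treatment; reporter mRNA read by RT-PCR/CE fluorescence; bidirectional fit vs DMSO.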

[6] = ATG_TAL_CIS: Attagene CIS-FACTORIAL HepG2 Assay for human TAL Basal Promoter (AID 2282966); conditions: HepG2 Attagene cis-factorial TAL promoter reporter; actives raise or lower the signal;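 also: background control endpoint measuring basal TAL promoter reporter mRNA not a specific factor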
How it was run: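 Fluorescence of labelled reporter cDNA fragments, resolved by capillary electrophoresis, gave the readout. Human HepG2 liver cells carried transiently transfected cis-element reporter units and were treated for 24 hours; activity was fitted bidirectionally against DMSO.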

[7] = ATG_VDRE_CIS: Attagene CIS-FACTORIAL HepG2 Assay for human Vitamin D Receptor Element (VDRE) (AID 2282968); conditions: HepG2 VDRE cis-reporter transcription, actives raise or lower the signal
How it was run: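 In transiently transfected HepG2 liver cells, gain or loss of reporter mRNA after 24 h exposure is scored relative to DMSO, using fluorescence detection by capillary electrophoresis of RT-PCR products.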

[8] = biological target: X-box-binding protein 1 (Homo sapiens) (UniProt P17861); assay: ATG_Xbp1_CIS: Attagene CIS-FACTORIAL HepG2 Assay for human X-box Binding Protein 1 (XBP1) (AID 2282972); conditions: HepG2 XBP1 cis-element reporter, Attagene multiplex; actives raise or lower the signal
How it was run: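 Fluorescence-labelled cDNA fragments from reporter transcripts, separated by capillary electrophoresis, give the signal. Source: HepG2 cells transfected with promoter-driven reporter units, harvested 24 h post-dose. DMSO served as reference for bidirectional curve fitting.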

[9] = ATG_NFI_CIS: Attagene CIS-FACTORIAL HepG2 Assay for human Nuclear Factor I (NFI) (AID 2282989); conditions: HepG2 cis-regulatory reporter, NFI response element transcription; actives raise or lower the signal
How it was run: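 After transient transfection of HepG2 with cis-promoter reporter constructs and 24 h dosing, RNA is reverse-transcribed, amplified, 6-FAM end-labelled and HpaI-digested before capillary analysis. Bidirectional curve fitting against DMSO.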

[10] = biological target: Myc proto-oncogene protein (Homo sapiens) (UniProt P01106); assay: ATG_Myc_CIS: Attagene CIS-FACTORIAL HepG2 Assay for human Myelocytomatosis (Myc) Proto-Oncogene Transcription Factor (AID 2282990); conditions: HepG2, Attagene cis-reporter transcription factor activity; actives raise or lower the signal
How it was run: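 Cells of the HepG2 human liver line bear multiple cis-driven reporter transcription units. Reporter mRNA after 24 h exposure is reverse-transcribed, amplified, labelled and resolved by capillary electrophoresis, with gain- or loss-of-signal fitting relative to DMSO.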

[11] = ATG_NF_kB_CIS: Attagene CIS-FACTORIAL HepG2 Assay for human Nuclear Factor Kappa B (NF-kB) (AID 2282991); conditions: HepG2 Attagene cis-factorial NF-kB reporter mRNA; actives raise or lower the signal
How it was run: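 Measures mRNA induction of an NF-kB-responsive cis-element reporter in HepG2 cells transfected with multiple reporter units, sampled 24 h post-dosing; quantified by fluorescence after RT-PCR and capillary electrophoresis, fitted for activation or inhibition against DMSO.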

[12] = ATG_NRF2_ARE_CIS: Attagene CIS-FACTORIAL HepG2 Assay for human Nuclear Factor Erythroid 2 Related Factor 2 (NFR2) response to Antioxidant Response Elements (ARE) (AID 2282992); conditions: HepG2 Attagene ARE/NRF2 reporter, transcription factor activity; actives raise or lower the signal
How it was run: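 Multiplexed reporter mRNA profiling in HepG2 after a 24 h chemical exposure. Curves fitted in both directions relative to DMSO negative control.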

[13] = ATG_Oct_MLP_CIS: Attagene CIS-FACTORIAL HepG2 Assay for human Octamer-Binding Transcription Factor (Oct) (AID 2282993); conditions: HepG2 Attagene cis-factorial Oct reporter, mRNA; actives raise or lower the signal
How it was run: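 Cells of the HepG2 line express promoter-controlled reporter sequences whose mRNA levels, after 24 h treatment, are measured by RT-PCR and capillary electrophoresis. Increases and decreases are scored relative to DMSO.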

[14] = biological target: Peroxisome proliferator-activated receptor gamma (Homo sapiens) (UniProt P37231); assay: ATG_PPARg_TRANS: Attagene TRANS-FACTORIAL HepG2 Assay for human Peroxisome Proliferator-activated Receptor-gamma (PPARg) (AID 2283007; active = hit-call score of the fitted dose curve at least 0.9, where 1 is the maximum)
How it was run: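 Gain-of-signal endpoint relative to DMSO, derived from reporter mRNA levels quantified by RT-PCR and capillary electrophoresis. Cells were HepG2 transiently expressing a chimeric NR-Gal4 construct with GAL4-UAS reporters, exposed to chemicals for 24 h.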

[15] = ATG_XTT_Cytotoxicity: Cytotoxicity Assessment in the Attagene TRANS-FACTORIAL HepG2 Assay (AID 2283584; active = hit-call score of the fitted dose curve at least 0.9, where 1 is the maximum)
How it was run: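 Cells: human HepG2, transiently transfected with MRTU reporter constructs. Exposure 24 h. Readout: XTT, cell number. Baseline/neg ctrl DMSO; loss-of-signal scored.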

[16] = ATG_RORE_CIS: Attagene CIS-FACTORIAL HepG2 Assay for human RAR-related Orphan Receptor Element (RORE) (AID 2282959); conditions: HepG2 Attagene cis-factorial RORE reporter, mRNA; actives raise or lower the signal
How it was run: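 Endogenous factor activity at a cis response element is read as reporter transcript levels in HepG2 cells, 24 h post-dose. Transcripts are quantified by RT-PCR with capillary electrophoresis, and data fitted in both directions against DMSO.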

[17] = ATG_TGFb_CIS: Attagene CIS-FACTORIAL HepG2 Assay for human Transforming Growth Factor (TGF) (AID 2282967); conditions: HepG2 Attagene CIS TGFb reporter, mRNA transcription; actives raise or lower the signal
How it was run: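 Transcript-level reporter readout: HepG2 transfectants, 24 h exposure, RNA to cDNA, reporter-specific PCR, fluorescent primer extension, capillary sizing against ROX standards. Gain- or loss-of-signal relative to DMSO.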

[18] = ATG_M_32_TRANS: Attagene TRANS-FACTORIAL HepG2 Assay for M32 Transcription Factor (Internal Marker) (AID 2282984; active = hit-call score of the fitted dose curve at least 0.9, where 1 is the maximum;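 also: transcript level of a background control reporter unit measured by RT-PCR and capillary electrophoresis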); conditions: HepG2 Attagene TRANS M32 internal marker reporter
How it was run: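 Using transiently transfected HepG2 cells exposed to test chemicals for 24 h, reporter transcripts are converted to labelled cDNA fragments and quantified by capillary electrophoresis. DMSO defines the activity baseline.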

[19] = biological target: Cellular tumor antigen p53 (Homo sapiens) (UniProt P04637); assay: ATG_p53_CIS: Attagene CIS-FACTORIAL HepG2 Assay for human p53 Transcription Factor (AID 2282994); conditions: HepG2 p53 cis-element reporter, Attagene mRNA; actives raise or lower the signal
How it was run: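 Multiplexed reporter mRNA assay in human HepG2 liver cells; cis-regulated units report endogenous factor activity. Values come from bidirectional curve fitting against DMSO negative control after 24 h treatment.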

[20] = biological target: Nuclear receptor subfamily 1 group I member 2 (Homo sapiens) (UniProt O75469); assay: ATG_PXR_TRANS: Attagene TRANS-FACTORIAL HepG2 Assay for human Pregnane X Receptor (PXR) (AID 2283008; active = hit-call score of the fitted dose curve at least 0.9, where 1 is the maximum)
How it was run: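 Measures mRNA induction of a GAL4-UAS-driven reporter in human HepG2 cells transiently expressing PXR fused to Gal4, following 24 h treatment. DMSO served as negative control and baseline.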

Measured: AC50

Sequence of Aryl hydrocarbon receptor (Homo sapiens) (P35869 whole entry, looked up): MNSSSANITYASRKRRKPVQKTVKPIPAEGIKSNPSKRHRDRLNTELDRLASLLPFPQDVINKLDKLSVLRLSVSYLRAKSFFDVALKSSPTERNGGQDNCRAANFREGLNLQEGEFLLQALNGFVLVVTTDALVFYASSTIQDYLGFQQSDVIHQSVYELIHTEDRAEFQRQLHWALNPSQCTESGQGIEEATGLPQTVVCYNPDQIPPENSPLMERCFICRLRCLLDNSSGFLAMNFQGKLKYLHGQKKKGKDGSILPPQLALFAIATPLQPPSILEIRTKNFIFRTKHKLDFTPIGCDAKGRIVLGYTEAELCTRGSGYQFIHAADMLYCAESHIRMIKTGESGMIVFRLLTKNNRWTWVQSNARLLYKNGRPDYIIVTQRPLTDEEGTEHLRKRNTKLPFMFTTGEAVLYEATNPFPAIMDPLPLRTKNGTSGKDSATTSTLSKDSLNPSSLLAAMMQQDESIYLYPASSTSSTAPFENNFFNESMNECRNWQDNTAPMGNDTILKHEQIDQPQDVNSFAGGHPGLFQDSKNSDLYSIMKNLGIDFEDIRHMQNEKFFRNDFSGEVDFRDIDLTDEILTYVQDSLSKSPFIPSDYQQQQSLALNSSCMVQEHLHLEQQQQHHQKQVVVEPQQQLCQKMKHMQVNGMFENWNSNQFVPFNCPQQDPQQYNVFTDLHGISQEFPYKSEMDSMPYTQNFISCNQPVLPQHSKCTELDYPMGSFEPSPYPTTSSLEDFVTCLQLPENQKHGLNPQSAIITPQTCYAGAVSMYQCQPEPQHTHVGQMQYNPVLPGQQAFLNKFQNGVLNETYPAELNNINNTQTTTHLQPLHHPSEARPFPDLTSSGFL
Sequence of Cellular tumor antigen p53 (Homo sapiens) (P04637 whole entry, looked up): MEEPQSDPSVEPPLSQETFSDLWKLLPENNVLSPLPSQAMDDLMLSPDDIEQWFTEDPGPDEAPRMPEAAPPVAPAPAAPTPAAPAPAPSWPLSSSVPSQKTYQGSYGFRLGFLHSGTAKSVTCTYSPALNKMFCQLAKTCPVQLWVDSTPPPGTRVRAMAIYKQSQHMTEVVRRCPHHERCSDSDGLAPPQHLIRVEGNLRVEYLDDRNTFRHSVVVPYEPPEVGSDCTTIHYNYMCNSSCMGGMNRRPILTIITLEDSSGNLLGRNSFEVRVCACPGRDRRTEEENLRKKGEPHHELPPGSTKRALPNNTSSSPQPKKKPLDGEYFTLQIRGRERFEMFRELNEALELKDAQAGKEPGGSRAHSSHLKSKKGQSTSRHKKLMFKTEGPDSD
Sequence of Myc proto-oncogene protein (Homo sapiens) (P01106 whole entry, looked up): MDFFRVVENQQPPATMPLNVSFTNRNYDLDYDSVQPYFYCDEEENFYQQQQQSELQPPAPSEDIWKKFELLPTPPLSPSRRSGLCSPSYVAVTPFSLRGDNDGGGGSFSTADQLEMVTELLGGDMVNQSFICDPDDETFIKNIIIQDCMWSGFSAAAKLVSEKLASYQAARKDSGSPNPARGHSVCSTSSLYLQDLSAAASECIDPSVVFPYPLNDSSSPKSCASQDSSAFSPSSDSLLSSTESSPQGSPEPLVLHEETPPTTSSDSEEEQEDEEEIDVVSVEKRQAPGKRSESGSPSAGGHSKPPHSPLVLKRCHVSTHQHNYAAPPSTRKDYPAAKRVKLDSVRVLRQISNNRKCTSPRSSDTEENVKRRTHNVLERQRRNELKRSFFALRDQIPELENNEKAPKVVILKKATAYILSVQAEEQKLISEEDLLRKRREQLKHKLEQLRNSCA
Sequence of Peroxisome proliferator-activated receptor gamma (Homo sapiens) (P37231 whole entry, looked up, the tested form may be a part): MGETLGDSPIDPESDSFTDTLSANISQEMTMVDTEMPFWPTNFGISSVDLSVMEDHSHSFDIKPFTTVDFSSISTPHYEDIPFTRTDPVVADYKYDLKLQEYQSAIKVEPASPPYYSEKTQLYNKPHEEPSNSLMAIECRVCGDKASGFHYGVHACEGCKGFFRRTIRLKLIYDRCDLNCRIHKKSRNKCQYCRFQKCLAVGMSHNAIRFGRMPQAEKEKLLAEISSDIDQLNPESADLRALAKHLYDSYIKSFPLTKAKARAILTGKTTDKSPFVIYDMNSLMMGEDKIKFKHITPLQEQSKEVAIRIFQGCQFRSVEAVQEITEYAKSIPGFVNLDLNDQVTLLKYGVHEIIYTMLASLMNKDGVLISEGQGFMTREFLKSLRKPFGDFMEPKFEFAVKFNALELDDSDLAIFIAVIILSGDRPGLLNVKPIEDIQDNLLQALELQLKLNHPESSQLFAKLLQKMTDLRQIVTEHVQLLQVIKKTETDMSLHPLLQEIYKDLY
Sequence of Paired box protein Pax-6 (Homo sapiens) (P26367 whole entry, looked up): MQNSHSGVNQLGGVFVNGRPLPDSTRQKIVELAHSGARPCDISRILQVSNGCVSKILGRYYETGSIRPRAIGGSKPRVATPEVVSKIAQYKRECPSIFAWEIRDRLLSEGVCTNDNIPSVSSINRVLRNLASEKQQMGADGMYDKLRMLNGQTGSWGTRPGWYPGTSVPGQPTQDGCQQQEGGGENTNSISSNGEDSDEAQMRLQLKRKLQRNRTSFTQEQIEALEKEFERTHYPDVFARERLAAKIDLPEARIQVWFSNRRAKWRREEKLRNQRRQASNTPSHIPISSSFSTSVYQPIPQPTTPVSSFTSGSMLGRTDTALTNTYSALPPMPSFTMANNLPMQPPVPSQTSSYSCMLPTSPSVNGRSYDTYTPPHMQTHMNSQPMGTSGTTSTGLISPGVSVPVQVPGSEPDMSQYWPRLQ
Sequence of X-box-binding protein 1 (Homo sapiens) (P17861 whole entry, looked up, the tested form may be a part): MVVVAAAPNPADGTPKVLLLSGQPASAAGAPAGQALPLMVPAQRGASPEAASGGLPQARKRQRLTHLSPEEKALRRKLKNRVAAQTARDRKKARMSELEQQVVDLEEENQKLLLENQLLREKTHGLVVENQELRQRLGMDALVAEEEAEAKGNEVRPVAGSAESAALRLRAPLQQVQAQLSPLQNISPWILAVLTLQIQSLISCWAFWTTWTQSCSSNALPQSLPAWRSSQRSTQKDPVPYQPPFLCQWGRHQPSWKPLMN
Sequence of Nuclear receptor subfamily 1 group I member 2 (Homo sapiens) (O75469 whole entry, looked up, the tested form may be a part): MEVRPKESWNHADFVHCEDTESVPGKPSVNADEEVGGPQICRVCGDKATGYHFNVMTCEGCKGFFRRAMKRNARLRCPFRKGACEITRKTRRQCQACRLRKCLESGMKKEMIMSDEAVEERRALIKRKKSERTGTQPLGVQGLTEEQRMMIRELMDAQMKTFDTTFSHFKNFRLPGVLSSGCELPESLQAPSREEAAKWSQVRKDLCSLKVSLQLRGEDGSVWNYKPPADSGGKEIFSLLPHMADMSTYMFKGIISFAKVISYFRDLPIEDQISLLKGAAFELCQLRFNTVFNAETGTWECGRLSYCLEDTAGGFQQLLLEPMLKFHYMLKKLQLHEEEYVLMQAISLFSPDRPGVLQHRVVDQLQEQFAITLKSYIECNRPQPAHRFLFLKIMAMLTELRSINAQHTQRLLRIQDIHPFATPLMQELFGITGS

O=C=Nc1ccccc1
inactive: [2] | [3] | [4] | [5] | [6] | [7] | [8] | [9] | [10] | [11] | [12] | [13] | [14] | [15]
active: [1] 9.05 µM

CCCOC(=O)c1ccccc1C(=O)OCCC
inactive: [1] | [2] | [3] | [5] | [16] | [6] | [17] | [8] | [18] | [9] | [10] | [11] | [12] | [13] | [19] | [15]
active: [14] 86.3 µM | [20] 70.3 µM

CC(C)COP(=O)(OCC(C)C)OCC(C)C
inactive: [2] | [3] | [4] | [16] | [6] | [17] | [8] | [18] | [9] | [10] | [11] | [13] | [19] | [15]
active: [1] 73.3 µM | [7] 55.8 µM | [12] 37 µM | [14] 49.8 µM | [20] 1.52 µM

C=CC(=O)OCC(CC)CCCC (stereo not drawn)
active: [12] 100 µM
inactive: [1] | [2] | [4] | [5] | [16] | [6] | [17] | [7] | [8] | [18] | [9] | [10] | [11] | [13] | [19] | [14] | [20] | [15]

C[C@]12CCC(=O)C(O)=C1CC[C@@H]1[C@@H]2CC[C@]2(C)C(=O)CC[C@@H]12
inactive: [2] | [3] | [4] | [5] | [16] | [6] | [17] | [7] | [8] | [9] | [10] | [11] | [13] | [19] | [14] | [20] | [15]
active: [1] 31.2 µM | [12] 13.8 µM

CC(C)(c1cc(Cl)c(O)c(Cl)c1)c1cc(Cl)c(O)c(Cl)c1
inactive: [1] | [2] | [3] | [16] | [6] | [17] | [8] | [18] | [9] | [10] | [12] | [13] | [15]
active: [4] 60.7 µM | [5] 52.3 µM | [7] 27.2 µM | [11] 9 µM | [19] 52.1 µM | [14] 3.75 µM | [20] 1.87 µM

COc1ccc(CO)cc1
inactive: [1] | [2] | [3] | [5] | [16] | [6] | [17] | [7] | [8] | [18] | [9] | [10] | [12] | [13] | [19] | [15]

[Cl-].[Cl-].[Cl-].[Yb+3]
inactive: [1] | [2] | [3] | [4] | [5] | [16] | [6] | [7] | [8] | [9] | [10] | [12] | [13] | [19] | [14] | [20] | [15]
